Several values for one entry are separate records, joined by “and”; a condition that tells them apart may be missing. Equal entries are not always repeated. The whole screen tested about 5,500 compounds, of which about 2,000 (36%) were called active. Another 18% or so got no clear call; they are omitted. No stated cut-off is given here; in the data, active means normalized growth mostly below about 0.91 (no sharp cut-off); inconclusive means no clear call, values can overlap the other calls; inactive means mostly above about 0.92. The list shows a part of the results.
Experiment: chemical genetic growth profiling, strain panel (AID 1159580);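 further: tested at 20 µM; growth read once vehicle control cultures reached saturation at 30 °C; 1 = growth at the plate median or of vehicle wells; lower values mean less growth of the strain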
Details: S. cerevisiae deletion strains, growth OD

Measured: normalized growth

CCCCCc1c2c(cc(O)c1C(=O)O)OC(=O)c1c(cc(OC)cc1C(=O)CCCC)O2
inactive: locus YAL021C, strain ccr4, hits give low values 0.954 | locus YAL026C, strain drs2, hits give low values 1.01 | locus YAL030W, strain snc1, hits give low values 0.993 | locus YBL061C, strain skt5, hits give low values 0.999 | locus YBR009C, strain hhf1, hits give low values 1.01 | locus YBR021W, strain FUR4, hits give low values 1.02 | locus YBR023C, strain chs3, hits give low values 1 | locus YBR171W, strain sec66, hits give low values 1 | locus YBR229C, strain ROT2, hits give low values 0.935 | locus YBR231C, strain swc5, hits give low values 0.988 | locus YBR279W, strain paf1, hits give low values 1.01 | locus YCL011C, strain gbp2, hits give low values 0.997 | locus YCL016C, strain dcc1, hits give low values 0.994 | locus YCL029C, strain bik1, hits give low values 0.989 | locus YCL069W, strain vba3, hits give low values 1.03 | locus YCR088W, strain abp1, hits give low values 1 | locus YDL005C, strain med2, hits give low values 0.977 | locus YDL035C, strain GPR1, hits give low values 0.945 | locus YDL040C, strain nat1, hits give low values 0.994 | locus YDL074C, strain BRE1, hits give low values 0.982 | locus YDL101C, strain DUN1, hits give low values 0.998 | locus YDL185W, strain tfp1, hits give low values 0.968 | locus YDL192W, strain arf1, hits give low values 0.968 | locus YDR001C, strain nth1, hits give low values 1 | locus YDR069C, strain doa4, hits give low values 0.985 | locus YDR101C, strain arx1, hits give low values 0.961 | locus YDR137W, strain rgp1, hits give low values 0.941 | locus YDR150W, strain NUM1, hits give low values 0.99 | locus YDR159W, strain sac3, hits give low values 0.994 | locus YDR162C, strain NBP2, hits give low values 0.955 | locus YDR195W, strain ref2 0.977 | locus YDR297W, strain sur2, hits give low values 0.995 | locus YDR318W, strain mcm21, hits give low values 0.99 | locus YDR334W, strain swr1, hits give low values 1.01 | locus YDR335W, strain msn5, hits give low values 1 | locus YDR388W, hits give low values 0.997 | locus YDR392W, strain spt3, hits give low values 0.988 | locus YDR502C, strain sam2, hits give low values 1.03 | locus YEL003W, strain gim4, hits give low values 1.01 | locus YEL037C, strain rad23, hits give low values 1.01 | locus YEL061C, strain CIN8 (second series), hits give low values 1.02 | locus YER015W, strain faa2, hits give low values 1 | locus YER016W, strain bim1, hits give low values 0.989 | locus YER110C, hits give low values 0.973 | locus YER111C, strain swi4, hits give low values 0.995 | locus YER155C, strain BEM2 (second series), hits give low values 0.998 | locus YER155C, strain BEM2, hits give low values 1.01 | locus YER167W, strain BCK2, hits give low values 0.985 | locus YFR010W, strain ubp6, hits give low values 1 | locus YGL078C, strain dbp3, hits give low values 0.977 | locus YGL086W, strain mad1, hits give low values 1 | locus YGL167C, strain pmr1, hits give low values 0.977 | locus YGL173C, strain kem1, hits give low values 0.991 | locus YGL227W, strain vid30, hits give low values 1.03 | locus YGL240W, strain doc1, hits give low values 0.964 | locus YGL248W, strain PDE1, hits give low values 0.99 | locus YGL253W, strain hxk2, hits give low values 1.01 | locus YGR135W, strain pre9, hits give low values 1.04 | locus YGR252W, strain gcn5, hits give low values 1.01 | locus YHR013C, strain ard1, hits give low values 0.989 | locus YHR027C, strain rpn1, hits give low values 1.01 | locus YHR030C, strain SLT2, hits give low values 0.961 | locus YHR079C, strain IRE1 (second series), hits give low values 0.988 | locus YHR079C, strain IRE1, hits give low values 0.959 | locus YHR094C, strain hxt1, hits give low values 0.983 | locus YHR129C, strain ARP1, hits give low values 0.993 | locus YHR142W, strain chs7, hits give low values 1.02 | locus YHR200W, strain rpn10, hits give low values 0.987 | locus YIL066C, strain RNR3, hits give low values 0.978 | locus YIL073C, strain SPO22, hits give low values 0.97 | locus YIL125W, strain kgd1, hits give low values 0.991 | locus YIR030C, strain dcg1, hits give low values 0.986 | locus YJL092W, strain hpr5, hits give low values 1.01 | locus YJL095W, strain BCK1 (second series), hits give low values 0.997 | locus YJL095W, strain BCK1, hits give low values 1.06 and 0.972 | locus YJL115W, strain asf1, hits give low values 0.982 | locus YJL129C, strain trk1, hits give low values 1.02 | locus YJL134W, strain LCB3, hits give low values 0.977 | locus YJL154C, strain vps35, hits give low values 0.996 | locus YJL164C, strain tpk1, hits give low values 0.995 | locus YJL166W, strain qcr8, hits give low values 0.979 | locus YJL168C, strain set2, hits give low values 0.991 | locus YJL187C, strain SWE1 (second series), hits give low values 1.01 | locus YJL187C, strain SWE1, hits give low values 1 | locus YJR043C, strain POL32, hits give low values 0.941 | locus YJR066W, strain TOR1, hits give low values 0.961 | locus YJR075W, strain HOC1, hits give low values 0.993 | locus YKL009W, strain mrt4, hits give low values 0.971 | locus YKL068W, hits give low values 0.995 | locus YKL085W, strain MDH1 (second series), hits give low values 0.995 | locus YKL085W, strain MDH1, hits give low values 0.995 | locus YKL160W, strain elf1, hits give low values 1.01 | locus YKR001C, strain vps1, hits give low values 0.985 | locus YKR026C, strain gcn3, hits give low values 0.998 | locus YKR091W, strain srl3, hits give low values 0.997 | locus YLL001W, strain dnm1, hits give low values 1.01 | locus YLL026W, hits give low values 0.995 | locus YLL041C, strain sdh2, hits give low values 0.986 | locus YLR027C, strain aat2, hits give low values 1.01 | locus YLR039C, strain RIC1, hits give low values 0.955 | locus YLR058C, strain SHM2, hits give low values 0.97 | locus YLR102C, strain apc9, hits give low values 0.979 | locus YLR113W, strain HOG1, hits give low values 0.929 | locus YLR221C, strain rsa3, hits give low values 0.99 | locus YLR258W, strain gsy2, hits give low values 1.01 | locus YLR262C, strain YPT6 (second series), hits give low values 0.993 | locus YLR262C, strain YPT6, hits give low values 0.967 | locus YLR268W, strain sec22, hits give low values 0.972 | locus YLR320W, strain mms22, hits give low values 0.979 | locus YLR342W, strain FKS1, hits give low values 0.981 | locus YLR357W, strain rsc2, hits give low values 0.923 | locus YLR370C, strain arc18, hits give low values 0.997 | locus YLR371W, strain rom2, hits give low values 0.981 | locus YLR384C, strain iki3, hits give low values 0.995 | locus YLR418C, strain cdc73, hits give low values 1.04 | locus YML016C, strain PPZ1, hits give low values 0.96 | locus YML032C, strain rad52, hits give low values 0.996 | locus YML120C, strain ndi1, hits give low values 0.995 | locus YML124C, strain tub3, hits give low values 0.995 | locus YMR058W, strain fet3, hits give low values 0.987 | locus YMR078C, strain ctf18, hits give low values 0.983 | locus YMR125W, strain sto1, hits give low values 0.996 | locus YMR129W, hits give low values 1.01 | locus YMR205C, strain PFK2, hits give low values 0.992 | locus YMR223W, strain ubp8, hits give low values 1.01 | locus YMR231W, strain pep5, hits give low values 0.994 | locus YMR307W, strain GAS1, hits give low values 1.03 | locus YNL067W, strain RPL9B, hits give low values 0.999 | locus YNL071W, strain lat1, hits give low values 1 | locus YNL153C, strain GIM3, hits give low values 1.02 | locus YNL183C, strain NPR1, hits give low values 0.937 | locus YNL209W, strain ssb2, hits give low values 1.01 | locus YNL233W, strain BNI4, hits give low values 1.03 | locus YNL248C, strain rpa49, hits give low values 0.993 | locus YNL250W, strain rad50, hits give low values 0.991 | locus YNL271C, strain bni1, hits give low values 0.99 | locus YNL298W, strain CLA4, hits give low values 0.959 | locus YNL307C, strain MCK1, hits give low values 1 | locus YNL322C, strain KRE1 (second series), hits give low values 0.998 | locus YNL322C, strain KRE1, hits give low values 0.986 | locus YNR049C, strain mso1, hits give low values 0.982 | locus YNR052C, strain pop2, hits give low values 1.01 | locus YOL012C, strain htz1 1.1 | locus YOL147C, strain pex11, hits give low values 0.993 | locus YOR001W, strain rrp6, hits give low values 1 | locus YOR061W, strain CKA2, hits give low values 0.942 | locus YOR069W, strain VPS5, hits give low values 0.993 | locus YOR070C, strain gyp1, hits give low values 0.999 | locus YOR080W, strain dia2, hits give low values 0.99 | locus YOR083W, strain WHI5, hits give low values 0.991 | locus YOR106W, strain vam3, hits give low values 0.995 | locus YOR136W, strain idh2, hits give low values 1 | locus YOR144C, strain elg1, hits give low values 0.983 | locus YOR184W, strain ser1, hits give low values 0.951 | locus YOR231W, strain MKK1, hits give low values 0.983 | locus YOR265W, strain rbl2, hits give low values 0.991 | locus YOR270C, strain vph1, hits give low values 1.02 | locus YOR290C, strain snf2, hits give low values 1.02 | locus YOR316C, strain cot1, hits give low values 1 | locus YPL051W, strain arl3, hits give low values 1 | locus YPL078C, strain atp4, hits give low values 0.992 | locus YPL106C, strain sse1, hits give low values 0.951 | locus YPL240C, strain hsp82, hits give low values 0.998 | locus YPL241C, strain CIN2, hits give low values 0.991 | locus YPL256C, strain CLN2, hits give low values 0.989 | locus YPR119W, strain clb2, hits give low values 1 | locus YPR141C, strain kar3, hits give low values 0.987 | locus YPR163C, strain tif3, hits give low values 0.984 | locus YPR167C, strain met16, hits give low values 1 | strain wtn01, hits give low values 0.96
